Source: the supplement of paper PMC12632987
Over roughly 4,500 sequences, “median log2 fold change of GCK-ALFA target abundance (FLAG IP / Myc IP barcode read proportion)” has its median near 0.078; the lowest 2% begin near -0.6. Shown is part of a subset that was picked to be rich in the lowest values.

B1: GBRAP_74_6512 (protein)
chain: MEELLAKLKEAAEAKDVDKLVALALEIAETGDKETIEKAAEIVVAFVEANLDTLTPEELEKLSDALATLADKLMELGGDSEVVNRVAETAVALEKKLLAL
B2: GBRAP_52_5860 (protein)
chain: MVEEALEKLRKAVEAMKAGKEEEAEKILKEIVENFDEETILAAAEAFAKEMATATPEEAEAAFRTAEMLGKILEEAGFDEEVVTLIEDTIGAAVARVEAA
B3: GBRAP_139_3742 (protein)
chain: SEMEKKVEEAAKKVAELKDDPEAVADYLTETIASVDEETAEKIARAAVEVLADLPVEERLALDDLILDKLEEAGVDEDKITIVEAELNGGLARHAYAEEL
B4: GBRAP_139_3708 (protein)
chain: SALEEKVAEAKELTKETLENPEESIKKIVELLLSVSEEDLEVVVKAIAETLSEFPLDTAEELADKLLEEVKKRSKDEDKVNIVEAVLNGALARKAYEEEL
B5: GBRAP_80_6860 (protein)
chain: DEARLAAARARLKALLPEAAALIDEVVAIAKELGVPNADIADLLDALAELAEVDPELAKELLEELLEDLREEKEAGDAENALATVRGYAGEALMEAEELE
B6: GBRAP_95_7064 (protein)
chain: EEDLEIAEDLIDTAEDLVEIGLYEQAARAAKAAVEELKEIGYTGELALRAAEVLVKVAEATGNEEAAELAKEVLEEIRKAGGDEKKIEELEKRLEKALKK
B7: GBRAP_52_6171 (protein)
chain: SAEKARKMAEELLEAIKAGDEEKVKKILEEIAKNYTDEEIAAMLREVAKRVPSLSPEDQERVVEAALELEDIAVKAGHDENVLQIEVARVAAAAYDALQA
B8: GBRAP_53_6396 (protein)
chain: AEKEIKEGLKELEALIKRVKADPTLDPKEVAKEASALFKALVAAGAPEEELVKLAKELAEAVKAKGLGVEVSTALAKAAAEAGAEEVQYVFTEAAVEDLE

molecular target: GABARAP, O95166; assay: median log2 fold change of GCK-ALFA target abundance (FLAG IP / Myc IP barcode read proportion) (log2 ratio); each designed protein is fused to an ALFA-tag nanobody in HEK293 cells to bring the named protein to FLAG-tagged glucokinase (GCK); Myc marks an untargeted standard; higher = target protein stabilised (more abundant); details: target protein: 3xFLAG-MCP-GCK-ALFA reporter; HEK293 landing pad (RPLP)
Procedure: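 LABEL-seq trans screen in HEK293 landing-pad cells. Each de novo designed 100-aa effector handle, binding the indicated effector (E3 ligase, DUB or autophagy protein), is fused to a constant NbALFA target handle and induced with 2 ug/mL doxycycline. A FLAG-MCP-GCK-ALFA target and a Myc-MCP standard reporter were transfected, and after 48 h circRNA barcodes were recovered by anti-FLAG and anti-Myc IP and sequenced. The value is the median across barcodes (at least 3 per design) of log2(FLAG/Myc read-proportion ratio), with the two transfection replicates pooled. Negative values mean degradation and positive values mean stabilisation of the target.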

Sequence of GABARAP, O95166 (O95166 whole entry, the tested form may be a part): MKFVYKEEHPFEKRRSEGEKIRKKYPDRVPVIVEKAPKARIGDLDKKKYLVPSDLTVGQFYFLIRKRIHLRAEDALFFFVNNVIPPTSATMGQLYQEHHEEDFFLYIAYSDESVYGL

Binder | median log2 fold change
B1 | 0.23
B2 | 0.165
B3 | 0.187
B4 | 0.163
B5 | -0.593
B6 | 0.373
B7 | -0.631
B8 | 0.274
